SMN2 splice enh: qHTS Assay for Enhancers of SMN2 Splice Variant Expression; AID 1458, 2008; Potency, µM (top dose mostly 46.1 µM), for inactives: top-dose activity change, positive = activation, usual class: activators; hit rate 2.8% among 210,000; HEK293 SMN2-luciferase splicing reporter, luminescence, 30-36 h; further: % of control where 0% means no effect; nearly all actives have a fitted effect of over 55% in size
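HEK293 cells carry an SMN2 […]–luciferase reporter in which exon 7 inclusion puts luciferase in frame. Cells were plated 10-12 h before compound addition, then incubated 30-36 h at 37C. ONE-Glo luminescence was read; sodium butyrate at 4.5 mM final served as control.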
Rab9 promoter act: qHTS Assay for Rab9 Promoter Activators; hit rate 2.8% among 320,000; Huh7 Rab9 promoter-luciferase reporter, luminescence, 24 h; AID 485297, 2010; Potency, µM (highest dose often 9.22 µM), for the others: top-dose activation, negative = inhibition, most hits filed as activators; further: % of control where 0% means no effect; nearly all actives have a fitted effect of over 60% in size
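Huh7 reporter line, Rab9 promoter upstream of luciferase. Compound exposure 24 h at 37 °C in reduced-serum medium with 10% FBS. Read-out: luminescence.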
ELG1 genotox: qHTS screen for small molecules that induce genotoxicity in human embryonic kidney (HEK293T) cells expressing luciferase-tagged ELG1 | HEK293T ELG1-luciferase reporter, luminescence, 16 h | Potency, µM (highest dose often 46 µM), for the others: at the highest dose activity change, positive = activation, hits mostly activators | hit rate 1.3% among 330,000; further: % of control where 0% means no effect; nearly all actives have a fitted effect of over 60% in size
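Cells (2,000/well) expressing the ELG1-luciferase fusion are dosed by pin tool and kept 16 hr at 37 °C, 5% CO2. Signal comes from ONE-Glo luciferase reagent after 30 min at room temperature.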
NPC1 prom act: qHTS Assay for NPC1 Promoter Activators; AID 485313, 2010; hit rate 2.4% among 320,000; Huh7 NPC1 promoter luciferase reporter, 24 h; Potency, µM (top dose mostly 9.22 µM), without a hit: at the top dose activation, usual class: activators; further: % of control where 0% means no effect; nearly all actives have a fitted effect of over 60% in size
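Huh7 reporter cells (NPC1 promoter driving luciferase) are dosed with compound for 24 h at 37 °C, 5% CO2; luciferase detection reagent is then added and luminescence measured after 10 min at ambient temperature.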
FLuc modulator: qHTS profiling assay for firefly luciferase inhibitor/activator using purifed enzyme and Km concentrations of substrates (counterscreen for miR-21 project); AID 588342, 2011; hit rate 6.9% among 360,000; Potency, µM (series often up to 57.5 µM), inactives show top-dose activity change, negative = inhibition, hits mostly inhibitors; purified FLuc, Km substrates, luminescence inhibition; Luciferin 4-monooxygenase (Photinus pyralis), P08659;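 further: plate controls were vehicle for no effect and reference inhibitor for full effect; nearly all actives have a fitted effect of over 55% in size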
Target sequence (P08659 whole entry, looked up): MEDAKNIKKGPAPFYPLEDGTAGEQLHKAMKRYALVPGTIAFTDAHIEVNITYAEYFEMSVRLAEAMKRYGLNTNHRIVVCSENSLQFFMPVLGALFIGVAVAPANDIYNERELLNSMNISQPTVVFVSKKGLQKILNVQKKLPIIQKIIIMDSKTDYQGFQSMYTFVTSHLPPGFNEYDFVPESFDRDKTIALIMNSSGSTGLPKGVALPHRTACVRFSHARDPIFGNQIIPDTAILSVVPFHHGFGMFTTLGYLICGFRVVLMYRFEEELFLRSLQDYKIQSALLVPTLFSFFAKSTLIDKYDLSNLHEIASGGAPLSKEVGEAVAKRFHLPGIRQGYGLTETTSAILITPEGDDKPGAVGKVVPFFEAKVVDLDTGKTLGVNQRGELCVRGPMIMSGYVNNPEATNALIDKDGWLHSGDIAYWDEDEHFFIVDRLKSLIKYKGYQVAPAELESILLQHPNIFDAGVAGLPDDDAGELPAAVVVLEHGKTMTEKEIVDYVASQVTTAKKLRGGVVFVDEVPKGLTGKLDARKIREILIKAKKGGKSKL
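Biochemical qHTS of compounds, final roughly 60 µM downward over six points, against 10 nM purified firefly luciferase using Km concentrations of substrates (10 uM D-luciferin, 10 uM ATP) in Tris acetate pH 7.5 buffer; luminescence output.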
ELG1 DNA repair: qHTS screen for small molecules that inhibit ELG1-dependent DNA repair in human embryonic kidney (HEK293T) cells expressing luciferase-tagged ELG1; HEK293T ELG1-luciferase reporter, luminescence, 16 h; DNA damage induced by 5-fluorouridine; hit rate 2.3% among 330,000; Potency, µM (series often up to 46.1 µM), without a hit: at the highest dose activity change, negative = inhibition, most hits filed as inhibitors; further: on the % scale 0 is the no-effect control and ±100 the full control effect; nearly all actives have a fitted effect of over 55% in size
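Cells (2,000 per well) received 5-fluorouridine plus test compound or DMSO and were incubated 16 hr at 37 °C, 5% CO2. Luciferase activity was read by luminescence 30 min after ONE-Glo addition; signal suppression marked inhibition of damage-induced ELG1 function.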
ELG1 Luc conf: HTS assay for small molecules that inhibit ELG1-dependent DNA repair in human embryonic kidney (HEK293T) cells expressing luciferase-tagged ELG1: Hit Confirmation | shares compounds with ELG1 DNA repair | HEK293T ELG1-luciferase levels, luminescence; cells co-treated with 5-fluorouridine | AID 624248, 2012 | Potency, µM (doses to about 46.1 µM), without a hit: at the top dose activity change, negative = inhibition, hits mostly inhibitors | hit rate 68% among 670; further: on the % scale 0 is the no-effect control and ±100 the full control effect; nearly all actives have a fitted effect of over 55% in size
ELG1 MMS Luc: confirmation of human ELG1 repair inhibitors, MMS stimulated; shares compounds with ELG1 DNA repair; Potency, µM (series often up to 46.1 µM), inactives show top-dose activity change, negative = inhibition, most hits filed as inhibitors; HEK293T luciferase-tagged ELG1 level, MMS stimulated; AID 624249; hit rate 53% among 670; further: on the % scale 0 is the no-effect control and ±100 the full control effect; nearly all actives have a fitted effect of over 60% in size
ELG1 5-FU: qHTS screen for small molecules that inhibit ELG1-dependent DNA repair: Hit Confirmation with 5FU Viability | AID 624250, 2012 | Potency, µM (top dose mostly 46.1 µM), for inactives: top-dose activity change, negative = viability loss, actives largely listed as cytotoxic | cell viability with 5-FU, ELG1-dependent repair | 670 tested, under 10 active | shares compounds with ELG1 DNA repair;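 further: ELG1-luc HEK293T cells cotreated with 5-fluorouridine at 10 µM final; viability measured 16 h after compound addition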
ELG1 MMS viab: qHTS screen for small molecules that inhibit ELG1-dependent DNA repair: Hit Confirmation with MMS Viability. hit rate 33% among 670. Potency, µM (highest dose often 46.1 µM), inactives show at the highest dose activity change, negative = viability loss, actives largely listed as cytotoxic. shares compounds with ELG1 DNA repair. Cell viability with MMS, ELG1-dependent DNA repair;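 further: ELG1-luc HEK293T cells co-treated with 10 µM MMS; viability read 16 h after compound addition; on the % scale 0 is the no-effect control and ±100 the full control effect; nearly all actives have a fitted effect of over 60% in size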
ELG1 unstim viab: qHTS screen for small molecules that inhibit ELG1-dependent DNA repair: Hit Confirmation with Unstimulated Viability Assay. shares compounds with ELG1 DNA repair. cell viability counter-screen, unstimulated, luminescence. Potency, µM (top dose mostly 45.9 µM), without a hit: at the highest dose activity change, negative = loss of viability, usual class: cytotoxic. hit rate 8% among 900. AID 624252, 2012;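 further: compound exposure lasted 16 hours before reading; on the % scale 0 is the no-effect control and ±100 the full control effect; nearly all actives have a fitted effect of over 55% in size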
Starred values were filed as active, the others as inactive. An excerpt weighted towards active compounds, which were near 9.3% of everything screened. The call rests on the fitted dose curve; in most records, active means well fitted curve in the direction sought with a large enough effect; inconclusive means small, poorly fitted or top-dose-only effect, or another doubt; inactive means no such curve, though single readings can be large; an effect the other way counts as inactive or inconclusive. Potency means the concentration at half of the fitted maximal effect.

Screening COc1cc(CC2COC(=O)C2(O)Cc2ccc(O)c(OC)c2)ccc1O (stereo unspecified) returned Rab9 promoter act -24%, ELG1 genotox -8%, NPC1 prom act -23%, FLuc modulator -1%, ELG1 DNA repair 1.5µM*, ELG1 Luc conf inconclusive, ELG1 MMS Luc 3.5µM*, ELG1 5-FU -2%, ELG1 MMS viab 2.8µM* and ELG1 unstim viab inconclusive.
COc1cccc(NS(=O)(=O)c2ccc3c(c2)CCN3C(C)=O)c1 was read as Rab9 promoter act -20%, ELG1 genotox -4%, NPC1 prom act -14%, FLuc modulator 1%, ELG1 DNA repair 2.1µM*, ELG1 Luc conf inconclusive, ELG1 MMS Luc 6.3µM*, ELG1 5-FU -6%, ELG1 MMS viab 4.4µM* and ELG1 unstim viab inconclusive.
CCN(CC)S(=O)(=O)c1ccc(NC(=O)c2ccc(N(C)S(C)(=O)=O)cc2)cc1 was read as SMN2 splice enh -80%, Rab9 promoter act -34%, ELG1 genotox -3%, NPC1 prom act -25%, FLuc modulator -7%, ELG1 DNA repair 3.7µM*, ELG1 Luc conf inconclusive, ELG1 MMS Luc 0.79µM*, ELG1 5-FU -1%, ELG1 MMS viab 1.1µM* and ELG1 unstim viab inconclusive.
For CCS(=O)(=O)c1ccc2oc(Nc3ccc(OC)c(OC)c3)nc2c1 the results were Rab9 promoter act 5%, ELG1 genotox 12%, NPC1 prom act 9%, FLuc modulator -18% and ELG1 DNA repair 9%.
For COc1cccc(NC(=O)CN2C(=O)C(=O)N(C3CCCC3)C2=O)c1 the results were ELG1 genotox -1% and ELG1 DNA repair 13%.

Screening data as filed in PubChem BioAssay.
